Tgondii IFNg: inhibitors of Toxoplasma gondii growth with IFN-gamma; 69,000 compounds, 3.8% hits; activity change, negative = inhibition, % (concentration not given with the values); AID 1259416; Toxoplasma gondii growth in IFN-gamma-treated host cells; active compounds read low; in the data active = activity change below about -70%, passing the limit was not always enough;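 also: host cells are HeLa cells infected with Toxoplasma gondii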
An asterisk follows results filed as active; i = inactive; ! = not confirmed by another sample. Many of the other results were omitted from the sample, so hits are more common in it than they were.

SMILES | Tgondii IFNg
CC1=C(C(=O)NCCCN2CCCC2)C2(CCN(S(=O)(=O)c3cccs3)CC2)OC1=O | 6.1
C#C[C@]1(O)CCC2C3CCC4=C(CCC(=O)C4)C3CC[C@@]21C (stereo partly specified) | -80.0*
CCc1c(C(=O)N2CCN(CCn3cncn3)CC2)[nH]c2ccccc12 | 7.7
COc1ccccc1OCC1CCCN(Cc2ccnc(N3CCCC3)n2)C1 (stereo unspecified) | -65.5
CC(C)NC(=O)CC1CC2(CCN(S(=O)(=O)c3ccccc3)CC2)Oc2ccccc21 (stereo unspecified) | -54.0
O=S1(=O)c2ccccc2O[C@H]2CCN(Cc3ccc(Cl)cc3)CC[C@H]2N1CC1CC1 | -88.9*
Cc1nn(C)cc1S(=O)(=O)N1CCCN(c2ccc3c(c2)OCCO3)CC1 | 15.8
C[C@H](CO)N1C[C@H](C)[C@@H](CN(C)C(=O)c2ccccc2)Oc2ncc(C#Cc3ccccc3)cc2C1=O | -88.2*
C=CCOCc1ncn2c1CN(Cc1cnn(C)c1)CCC2 | -33.0
O=C(CSc1nc2ccccc2[nH]1)N1CCc2ccccc21 | -23.2
COc1cc(N2CCC3O[C@@H](C(=O)NCCN(C)C)CC32)ncn1 (stereo partly specified) | 11.2
Oc1ccc(O)c(Cc2nc3ccccc3s2)c1 | -93.2*
COCCNC(=O)c1ccc(-c2nc(CN3CCc4ccccc43)c(C)o2)cc1 | 160.0
Cc1cccc(C(=O)Nc2nc(-c3ccccc3)c(-c3ccccc3)s2)c1 | -71.9*
O=C(OCc1ccco1)c1ccc(-c2ccc(Cl)cc2)s1 | 194.0
Cn1c(=O)c2c3nc4ccccc4cc3c(=O)n(C)c2n(C)c1=O | -12.6
COc1cc(CNc2nn[nH]n2)cc(Br)c1OCc1ccc(C)cc1 | 51.2
COc1ccc(CC(=O)NC2CC3(CCOCC3)Oc3ccccc32)cc1OC (stereo unspecified) | 24.8
COc1cc2oc(-c3ccc(O)cc3)cc(=O)c2c(OC)c1O | -82.4*
O=C(CN1C(=O)c2ccccc2S1(=O)=O)N1CCCC1c1nc2ccccc2[nH]1 (stereo unspecified) | 26.9
CCc1[nH]nc2c1C(c1ccc(F)cc1Cl)CC(=O)N2 (stereo unspecified) | -2.3
COc1ccc(-c2cc(=O)c3c(O)cc(O)cc3o2)cc1O | 85.6
CNC(=O)c1cc(=O)n(CC(=O)Nc2ccc(F)cc2C)c2ccccc12 | 11.0
COc1ccc(-c2nn(C)c(NS(=O)(=O)Cc3ccc(Cl)cc3)c2C)cc1 | 18.4
COc1ccc(C(NC(=O)C2Oc3ccccc3O2)c2ccncc2)cc1 (stereo unspecified) | 47.2
SMILES | Tgondii IFNg
O=C(Nc1cccnc1)c1ccnn1-c1ccc2ccc(-c3cccnc3)cn12 | -1.3
COc1cccc(OC(C)C(=O)NCc2cccc(-c3nn(C)cc3-c3ccncc3)c2)c1 (stereo unspecified) | -114.2*
C#C[C@]1(O)CCC2C3CCC4=CC(=O)CC[C@@H]4C3CC[C@@]21CC (stereo partly specified) | -35.9
COc1ccccc1-c1cc2c(=O)n(Cc3nc(-c4cccc(OC)c4OC)oc3C)ccn2n1 | -18.9
COc1ccc(-c2nc(Nc3ccccc3F)c3ccccc3n2)cc1 | -37.7
CCOc1ccc(C2c3[nH]c4ccccc4c3CCN2C(=O)c2ccc(OC)c(OC)c2)cc1 (stereo unspecified) | i
Cn1cc(C[C@H]2[C@H](O)CCN2C(=O)Cc2ccccc2)cn1 | 253.3
Cn1ncc(Br)c1NC(=O)CN1CCOCC1 | 3.4
CN1C(=O)CCc2cc(NC(=O)c3ccncc3)ccc21 | 2.7
CC(C)n1cc(C(=O)N2CCCC(c3n[nH]c(=O)n3-c3ccccc3)C2)cn1 (stereo unspecified) | -5.5
CCCS(=O)(=O)N1CC2(CCN(c3nccs3)C2)C1 | 44.0
CN(C)C(=O)[C@]12CCCN(Cc3ccccn3)C[C@@H]1CN(c1ccccn1)C2 | 7.1
CC(C)c1ccc(C(=O)Nc2ccccc2)cc1 | -9.2
Clc1ccccc1-c1nnc(Cc2cc(Br)sc2Br)o1 | -90.2*
CCC(=O)N1C[C@H](O)COC[C@H]2O[C@H](CC(=O)NCc3ccc(Oc4ccccc4)cc3)CC[C@@H]21 | -8.7
Cc1cn[nH]c1C1CCN(C(=O)Cc2c(C)noc2C)C1 (stereo unspecified) | -33.5
CN1CCC(N(CCc2ccccc2)C(=O)c2cnc(N3CCCCC3)nc2)CC1 | -89.6*
CC(=O)NCc1csc(C2CCN(C(=O)CCc3ccccc3)CC2)n1 | 33.3
CS(=O)(=O)c1snnc1C1CCCN(C(=O)c2cc3c(s2)CCC3)C1 (stereo unspecified) | 3.0
O=C1[C@@H](Cc2ccc(O)cc2)N2C(=O)CCN(C(=O)NCc3ccccc3)[C@H]2CN1Cc1cccc2ccccc12 | 1.6
COCC(=O)Nc1ccc2c(c1)C(=O)N(C)[C@H]1CC[C@@H](CC(=O)N3CCc4ccccc4C3)O[C@H]1CO2 | -4.2
Cc1ccccc1CCC1CCCN(CC(=O)Nc2cnn(C)c2)C1 (stereo unspecified) | -8.1
O=S(=O)(c1ccc(F)cc1)N1CCC2(CC1)Nc1ccccc1-n1cccc12 | 26.1
Cc1c(Cl)cccc1NC(=O)Cn1ncc2c(N3CCOCC3)ncnc21 | 8.3
CN1CCCn2nc(C(=O)NCCn3nnc4ccccc43)cc2C1 | 127.3
SMILES | Tgondii IFNg
COc1ccccc1N1CCN(Cc2nc(-c3ccc(Br)cc3)cs2)CC1 | -71.9*
Cc1occc1C(=O)N1C[C@H]2OC(=O)N(CCCc3ccc(F)cc3)[C@H]2C1 | -3.2
COc1cc(Cl)c(CN2C[C@H]3C[C@H](O)[C@H](O)C[C@H]3C2)c(Cl)c1OC | 3.7
O=C(O)c1cccnc1Nc1cccc(C(F)(F)F)c1 | -4.2
COC(=O)c1ccc(Cl)cc1NC(=O)c1c(-c2c(F)cccc2Cl)noc1C | -18.7
COc1ccc(-c2nc(N3CCN(c4cc(Cl)ccc4C)CC3)c3ccccc3n2)cc1 | -28.3
CCN1CCc2ncc(CNC(=O)c3cnn(C)c3)n2CC1 | -25.7
COc1ccc(-c2ccc3c(N4CCOC[C@@H]4C)nc(N4CCOC[C@@H]4C)nc3n2)cc1CO | -14.4
Cc1n[nH]c(C)c1CCc1n[nH]c(=O)n1C1CCCCC1 | -46.9
COc1cc(C(=O)OCCCN2CCCN(CCCOC(=O)c3cc(OC)c(OC)c(OC)c3)CC2)cc(OC)c1OC | -7.4
O=C(c1cccc(F)c1)N1CCc2c([nH]c3ccccc23)C1c1ccccc1 (stereo unspecified) | -46.3
C[C@H](CO)N1C[C@H](C)[C@H](CN(C)S(=O)(=O)c2ccc(Cl)cc2)Oc2c(NC(=O)Nc3ccc(F)cc3)cccc2C1=O | -81.3*
COc1ccc(-c2nc(C)c(CCNC(=O)C(=O)Nc3ccc(C)cc3C)s2)cc1OC | 0.5
CN(C)CCN1C2(CCN(C(=O)C3(C)CC3)C2)c2ccccc2S1(=O)=O (stereo unspecified) | -10.3
COCCN1CCC2(CC1)CC(NCc1ccc(C)s1)c1ccccc12 (stereo unspecified) | -3.5
O=C(O)c1cc(-c2ccccc2)c(C(F)(F)F)s1 | 18.8
CC(C)c1cc(C(=O)O)nn1C1CCS(=O)(=O)C1 (stereo unspecified) | 12.8
CCCOC1CCCN(Cc2cc3cc(OC)ccc3[nH]c2=O)C1 (stereo unspecified) | -2.4
CCc1ccc(OCc2ccccc2C(=O)Nc2ccc3nc(C)cc(N)c3c2)cc1 | -74.3*
Cc1cc(C)cc(NC(=O)c2nc(Nc3ccccc3)c3ccccc3n2)c1 | 5.1
Cc1ccccc1OCCNc1nc(C)c(C(=O)Nc2ccccc2)s1 | -32.8
CCC(C)Nc1nc(-c2nnc(-c3cccc(C)c3)o2)nc2ccccc12 (stereo unspecified) | -59.9
Cn1c(-c2nccn2-c2ccc(Oc3nn[nH]n3)cc2)nc2ccccc21 | -51.9
Cc1cccc(Nc2nc(C(=O)Nc3cccc(C)c3C)nc3ccccc23)c1 | -40.3
COc1cc([C@@H]2c3cc4c(cc3[C@H](O)[C@H]3COC(=O)[C@H]23)OCO4)cc(OC)c1OC | -76.2*!
CCCNc1ncc(CN2CCCN(c3ccc(F)cc3)CC2)cn1 | 14.2
CCOC(=O)c1nc(NCCCN2CCN(Cc3ccccc3)CC2)c2ccccc2n1 | 1.9
COc1ccccc1-c1cc(NC(=O)c2cccc(Cn3ccnc3C)c2)n(C)n1 | -7.4
O=c1[nH]nc2c(-c3ccccc3)c(-c3ccccc3)c(-c3ccccc3)nn12 | -106.5*

Screens: PubChem BioAssay, Broad Institute
